Screens from PubChem BioAssay.
The list is not random: actives were taken first. Their share in the collection is about 10%.
CtBP-E1A inh – inhibitors of CtBP/E1A interaction. hit rate 0.49% among 340,000. activity change, % (test concentration not listed). AlphaScreen GST-E1A/His-CtBP binding, 1536-well; active compounds read low; in the data active = activity change below about -65%; inconclusive = mostly about -30% to -63%
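Protein mix (5X: 125 nM each GST-E1A, His-CtBP) was incubated with pinned compound 2 h at 37 deg C in dark, in 50 mM Tris pH 8.0 buffer with 300 mM NaCl. Glutathione donor and nickel acceptor beads followed; AlphaScreen signal read after 1 h.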
JMJD2A Tudor inh – JMJD2A Tudor domain (human) inhibition | O75164 | AlphaScreen JMJD2A-Tudor / H3K4me3 peptide binding | Potency, µM (series often up to 114 µM), most hits filed as inhibitors | hit rate 4.4% among 390,000 | AID 504339; also: nearly all actives have a fitted effect of over 50% in size
Six1-Eya2 blk – Six1/Eya2 interaction inhibition; activity change, % (test concentration not listed); Q15475+O00167; AlphaScreen GST-Six1/His-Eya2 binding, biochemical; active compounds read low; hit rate 0.56% among 360,000; in the data active = activity change below about -65%; inconclusive = mostly about -30% to -63%
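GST-Six1 + His-Eya2 (5X stock: 250/500 nM); Tris pH 8.0, 300 mM NaCl, 0.05% BSA, 0.02% Tween 20; GSH donor/Ni acceptor beads; 1 h 37 °C dark; AlphaScreen readout.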
BAZ2B inh – blocks human BAZ2B; Q9UIF8; AlphaScreen BAZ2B-H3K14Ac peptide displacement; Potency, µM (doses to about 114 µM), hits mostly inhibitors; hit rate 4.4% among 360,000; AID 504333; also: nearly all actives have a fitted effect of over 60% in size
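BAZ2B 50 nM plus b-H3(5-23)K14Ac 50 nM, PBS pH 7.4/0.01% Tween-20, 30 min RT; compound added (max 110 uM), 30 min RT; streptavidin donor/Ni-chelate acceptor beads 10 ug/mL final, 20 min dark; AlphaScreen read.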
G9a block – G9a (human) methyltransferase inhibition; G9a H3K9 monomethylation, AlphaScreen, 2 h; Potency, µM (top dose mostly 102 µM), hits mostly inhibitors; hit rate 8.8% among 350,000; AID 504332; also: nearly all actives have a fitted effect of over 75% in size
Target sequence (Q96KQ7 913-1193 limits assumed): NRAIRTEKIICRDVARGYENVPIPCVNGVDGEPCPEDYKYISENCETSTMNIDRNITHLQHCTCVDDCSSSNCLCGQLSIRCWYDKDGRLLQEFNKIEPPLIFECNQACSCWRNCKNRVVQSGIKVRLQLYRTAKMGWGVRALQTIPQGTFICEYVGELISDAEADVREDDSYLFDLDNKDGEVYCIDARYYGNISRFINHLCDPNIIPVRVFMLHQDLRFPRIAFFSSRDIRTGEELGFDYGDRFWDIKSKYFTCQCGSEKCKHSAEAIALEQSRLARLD
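Step 1: enzyme (final 20 nM) with compound, 15 min RT. Step 2: substrate peptide 500 nM and SAM 20 uM, 2 h RT. Step 3: anti-H3K9me1 antibody and AlphaScreen beads, 10 min, then plate read.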
HP1b binding inh – blocks HP1-beta chromodomain binding to methylated histone tails. AlphaScreen HP1-beta / biotin-H3K9me3 peptide binding. P83916. hit rate 0.56% among 390,000. Potency, µM (highest dose often 114 µM), usual class: inhibitors; also: nearly all actives have a fitted effect of over 70% in size
Target sequence (P83916 whole entry, looked up): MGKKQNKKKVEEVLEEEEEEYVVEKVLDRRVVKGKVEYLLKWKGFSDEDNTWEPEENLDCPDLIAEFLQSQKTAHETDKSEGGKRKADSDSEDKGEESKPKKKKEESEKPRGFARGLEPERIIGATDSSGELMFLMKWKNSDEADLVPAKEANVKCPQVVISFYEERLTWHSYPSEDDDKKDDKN
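Compound inhibition of the preformed complex between 50 nM HP1-beta and 50 nM biotinylated H3K9me3 peptide was read by AlphaScreen. Buffer was PBS pH 7.4 with 0.01% Tween-20. Incubations ran 30 min at room temperature, with 10 ug/mL donor/acceptor beads.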
A number is an active result; 0 = inactive; ? = inconclusive; - = no result given; ! = a repeat was not active; [ ] = remark or other dose. Unless noted, calls follow the shape of the dose curve; as a rule, active = well fitted inhibition curve with a large enough effect; inconclusive = small, poorly fitted or top-dose-only effect; inactive = no such curve, though single readings can be large or run the other way.

SMILES | CtBP-E1A inh | JMJD2A Tudor inh | Six1-Eya2 blk | BAZ2B inh | G9a block | HP1b binding inh
CCOC(=O)c1c(NC(=O)c2ccncc2)sc(C)c1C | - | 0 | 0 | 0 | 16µM | 0
COc1cc(C(=S)N2CCOCC2)ccc1OC(=O)c1cc([N+](=O)[O-])cc([N+](=O)[O-])c1 | 0 | 0 | 0 | 0 | 7.9µM | ?
Cc1c(C(=O)NCc2cccc(F)c2)oc2c1-c1[nH]ncc1CC2 | - | 0 | - | 0 | 0 | 0
Cn1c(SCCCC(=O)c2ccc(F)cc2)nnc1-c1ccncc1 | 0 | 0 | 0 | 0 | 0[2.33 µM] | 0
Cc1ccc(S(=O)(=O)N2CN(Cc3ccco3)c3nc4ccccc4nc32)cc1C | 0 | 0 | 0 | 0 | 31.6µM | 0
O=C(CCc1nnc(Cc2ccc3c(c2)OCO3)o1)NCc1nc2ccccc2s1 | 0 | 0 | 0 | 0 | 45µM | 0
O=C(c1cnn2c(C(F)(F)F)cc(-c3cccs3)nc12)N1CCOCC1 | 0 | 0 | 0 | 0 | 0 | 0
CNC(=O)COC(=O)c1ccccc1C(=O)c1ccc(Cl)c([N+](=O)[O-])c1 | - | 0 | 0 | 0 | 0 | 0
COc1cc(OC)c(N(C)C(=O)Cn2ncc3c(=O)oc4ccccc4c32)cc1Cl | - | 0 | - | - | 0 | 0
COc1cc(OC)cc(C(=O)NCC(=O)N2CC=C(c3ccccc3)CC2)c1 | 0 | 0 | 0 | 0 | 50µM | 0
O=C(NCc1cccnc1)c1ccc(Cl)c(S(=O)(=O)Nc2ccccc2C(=O)NCc2cccnc2)c1 | 0 | 0 | 0 | ? | 45µM | 0
Cc1cc(-c2ccccc2)nc(N/N=C/c2ccc(O)cc2)n1 | 0 | 0 | 0 | 0 | 0[0.501 µM] | 0
CCOc1ccc(-n2c(C)cc(/C=C3/C(=N)N4C(=NC3=O)SN=C4S(C)(=O)=O)c2C)cc1 | - | ? | 0 | 56µM | 28µM | 0
CCS(=O)(=O)N1CCN(C2CCC(c3ccccc3)CC2)CC1 (stereo not drawn) | - | - | - | 50µM | 10µM | -
COc1ccc(Nc2cc(C)nc(-n3nc(C)cc3C)n2)cc1Cl | - | ? | - | 6.3µM | 0 | 0
O=[N+]([O-])c1cc(C(F)(F)F)cc([N+](=O)[O-])c1NCCNC(=S)Nc1cccc(F)c1 | 0 | 40µM | 0 | 18µM | ? | 0
CC(C)COCC(CN(Cc1ccccc1)c1ccccc1)N1CCCC1 (stereo not drawn) | 0 | 0 | 0 | ? | 10µM! | 0
CS(=O)(=O)N1CCN(Cc2ccc(C(F)(F)F)cc2)CC1 | 0 | 1.6µM | 0 | ? | 3.2µM | ?
COc1cccc(N2C(=O)C(CC(=O)Nc3ccccc3)N(CCc3sccc3C)C2=O)c1 (stereo not drawn) | - | 0 | - | 0 | 0 | 0
O=S(=O)(NCC1(N2CCOCC2)CCCCC1)c1ccc(Cl)cc1C(F)(F)F | 0 | 0 | 0 | 0 | 0 | 0
O=C(O)c1ccccc1-c1ccc(C(F)(F)F)cc1 | - | - | - | - | 0[12.7 µM] | -
O=C(CN1CCOCC1)N/N=C/c1c(O)ccc2ccccc12 | -93 | 0 | -95 | 45µM | 0 | 0
COc1cc(C(=O)N(CCc2ccccc2)C2=CC3CCC(C2)N3C)cc(OC)c1OC (stereo not drawn) | 0 | 0[11.4 µM] | 0 | 0 | ? | 0
CC(SCc1cn2cc(Cl)ccc2n1)C(=O)O (stereo not drawn) | 0 | 50µM | 0 | 0 | ? | 0
Cc1ccccc1NC(=O)c1c(C)[nH]c(=S)c(C#N)c1-c1ccc(Cl)cc1 | 0 | 0 | 0 | 0 | ? | 0
SMILES | CtBP-E1A inh | JMJD2A Tudor inh | Six1-Eya2 blk | BAZ2B inh | G9a block | HP1b binding inh
Cc1onc(-c2c(Cl)cccc2Cl)c1C(=O)NC(=S)Nc1sc2c(c1C(N)=O)CCC(C)C2 (stereo not drawn) | 0 | ? | 0 | 0 | 45µM | 0
Cc1ccc(N(CC(=O)N/N=C/c2cc(C)n(-c3ccccc3C)c2C)S(C)(=O)=O)cc1 | 0 | ? | 0 | ? | ? | 0
COc1cc([N+](=O)[O-])cc(/C=N/NC(=O)C(C)Nc2ccccc2C)c1O (stereo not drawn) | -73.2 | 0 | ? | ? | 0 | 0
O=C(NC1CCCCCC1)c1c(O)c2ccccc2[nH]c1=O | 0 | 0 | 0 | 0 | ? | 0
Cc1cnc(NC(=O)c2sc3ccccc3c2Cl)s1 | 0 | 0 | 0 | 0 | 0 | 0
Cc1cc(C)n(CC(=O)NC2CCCCC2)n1 | 0 | 0 | 0 | 0 | 0[12.7 µM] | 0
Cc1nn(-c2ccccc2)c2nc(-c3ccncc3)cc(C(=O)NCc3ccco3)c12 | 0 | ? | 0 | 0 | 50µM | 0
CCC(OC(=O)c1cccs1)C(=O)NCc1ccco1 (stereo not drawn) | 0 | 0 | 0 | 0 | 0[12.7 µM] | 0
O=C(O)COc1ccccc1/C=N/NC(=O)c1cccc(S(=O)(=O)N2CCOCC2)c1 | 0 | 40µM | 0 | ? | 14µM | 0
CCC(=O)N1CCN(c2ccccc2NC(=O)COc2ccc(C(C)C)cc2)CC1 | 0 | 0 | 0 | 0 | 0 | 0
CC1(C(=O)NCc2ccc(Cl)cc2)CCN1C(=O)Cc1ccc(Cl)cc1Cl (stereo not drawn) | 0 | - | 0 | - | - | -
O=C(CSc1nnc(-c2ccccn2)n1Cc1ccco1)c1ccccc1 | ? | ? | 0 | ? | 40µM | 0
Nn1c(SCC(=O)Nc2ccc3c(c2)OCCO3)nnc(CCC(=O)O)c1=O | 0 | 20µM | 0 | 0 | 0 | 0
Cc1ccc(SC[C@H](C)CN2CC[C@H](NC(=O)OCc3ccccc3)CCC2=O)cc1 | - | 0 | 0 | 0 | - | 0
CCCC(=O)NC(=S)NNC(=O)c1ccc([N+](=O)[O-])cc1 | 0 | 71µM | 0 | 0 | 3.2µM | 0
Cc1ccccc1NC(=O)CSc1nnc(-c2ccco2)c(-c2ccco2)n1 | 0 | 50.1µM | ? | 25.1µM | 12.6µM | 15.8µM
Cc1[nH]c(=O)c(C#N)c2c1COC(C)(C)C2 | 0 | 0 | 0 | 0 | 0 | 0
Cc1sc(-n2c(C)ccc2C)c(C#N)c1C | 0 | 0 | 0 | 0 | 7.94µM | 0
COc1ccc(-c2[nH]ncc2N=Nc2cc(C)cc(C)c2)cc1 | - | 0[11.4 µM] | 0 | ? | ? | 0
O=C(NC1CC(=O)N(c2ccccc2)C1)c1ccc(S(=O)(=O)N2CCCCC2)cc1 (stereo not drawn) | - | 0 | - | 0 | 0 | 0
C/C(=N\O)C(C)(C)Nc1ccc(Br)cc1 | 0 | 0 | 0 | 0 | 0 | 0
C#CCOCCOCCOCCNc1nc(N2CCN(C(=O)[C@H]([C@@H](C)CC)n3cc([C@@H](N)CC(C)C)nn3)CC2)nc(N2CCN(C(=O)[C@H](Cc3cc4ccccc4[nH]3)n3cc([C@@H](N)Cc4ccc(O)cc4)nn3)CC2)n1 | 0 | 56.2µM | 0 | 50.1µM | 0[12.7 µM] | 0
CCC(C)[C@H]1CNCCN1CCc1cccc2ccccc12 (stereo partly drawn) | 0 | 56µM | 0 | ? | 0[2.33 µM] | 0
CC(=O)c1c(C)n(-c2cccc(Cl)c2)c2ccc(O)cc12 | 0 | 0 | 0 | 0 | 35.5µM | 0
COC(=O)c1ccc2c(=O)n(CCCN3CCOCC3)c(=S)[nH]c2c1 | 0 | 0 | 0 | 0 | ? | 0
COC(=O)c1cnc2ccccc2n1 | 0 | 0 | 0 | 0 | 0 | 0
O=C(Nc1cc(C(=O)Nc2ccccc2C(=O)O)cc(C(=O)Nc2ccccc2C(=O)O)c1)c1ccccc1 | ? | ? | -69 | 0 | 0 | 0
